ELG1 genotox = induces genotoxicity in HEK293T cells with luciferase-tagged ELG1 | Potency, µM (highest dose often 46 µM), for inactives: top-dose activity change, positive = activation, most hits filed as activators | 330,000 tested, 1.3% active | HEK293T ELG1-luciferase reporter, luminescence, 16 h; also: % of control where 0% means no effect; nearly all actives have a fitted effect of over 60% in size
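Luminescence read-out: rising ELG1-luciferase signal, reflecting elevated ELG1 protein under genetic stress, flags genotoxic compounds. Cells were treated for 16 hr at 37 °C before ONE-Glo detection.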
SMN2 splice enh = increases expression of the SMN2 splice variant; HEK293 SMN2-luciferase splicing reporter, luminescence, 30-36 h; Potency, µM (top dose mostly 46.1 µM), inactives show top-dose activity change, positive = activation, hits mostly activators; 210,000 tested, 2.8% active; also: % of control where 0% means no effect; nearly all actives have a fitted effect of over 55% in size
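qHTS luciferase splicing reporter: luminescence rises when SMN2 exon 7 is included in transfected HEK293 cells. Compound exposure lasted 30-36 h at 37C, with 4.5 mM final sodium butyrate as control, followed by a ONE-Glo read.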
FLuc modulator = counter-screen for miR-21 project: firefly luciferase inhibitors or activators. P08659. purified FLuc, Km substrates, luminescence inhibition. Potency, µM (highest dose often 57.5 µM), for the others: top-dose activity change, negative = inhibition, usual class: inhibitors. 360,000 tested, 6.9% active;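 also: plate controls were vehicle for no effect and reference inhibitor for full effect; nearly all actives have a fitted effect of over 55% in size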
Target sequence (P08659 whole entry, looked up): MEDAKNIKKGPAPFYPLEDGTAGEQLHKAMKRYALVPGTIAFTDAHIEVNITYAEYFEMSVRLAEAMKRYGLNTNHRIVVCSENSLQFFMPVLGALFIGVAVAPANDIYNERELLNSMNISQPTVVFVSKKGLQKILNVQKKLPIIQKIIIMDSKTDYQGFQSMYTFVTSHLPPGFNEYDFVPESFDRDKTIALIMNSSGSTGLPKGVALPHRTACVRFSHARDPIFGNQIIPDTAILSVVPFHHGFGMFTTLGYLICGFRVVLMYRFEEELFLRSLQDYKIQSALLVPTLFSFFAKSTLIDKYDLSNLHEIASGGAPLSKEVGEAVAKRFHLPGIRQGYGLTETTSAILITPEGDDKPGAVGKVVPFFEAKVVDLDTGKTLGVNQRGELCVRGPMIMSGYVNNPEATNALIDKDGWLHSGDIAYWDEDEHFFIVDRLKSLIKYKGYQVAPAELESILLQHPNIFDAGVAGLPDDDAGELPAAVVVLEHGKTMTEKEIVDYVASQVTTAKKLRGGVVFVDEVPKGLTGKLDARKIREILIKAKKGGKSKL
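Purified P. pyralis luciferase, 10 nM final, with Km-level 10 uM D-luciferin and 10 uM ATP in 50 mM Tris acetate pH 7.5, 10 mM Mg acetate, 0.01% Tween-20, 0.05% BSA; 6-point qHTS titration about 60 µM downward; luminescence read.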
Rab9 promoter act = Rab9 promoter activation | Huh7 Rab9 promoter-luciferase reporter, luminescence, 24 h | Potency, µM (doses to about 9.22 µM), for the others: at the top dose activation, negative = inhibition, hits mostly activators | 320,000 tested, 2.8% active | AID 485297; also: % of control where 0% means no effect; nearly all actives have a fitted effect of over 60% in size
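Huh7 cells stably carrying a Rab9 promoter-luciferase reporter, 1500 cells per well in OP-MEM I with 10% FBS, treated with compound 24 hours at 37C. Luciferase activity read by luminescence after 10 minutes with Amplite reagent.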
ELG1 DNA repair = blocks ELG1-dependent DNA repair in HEK293T cells; HEK293T ELG1-luciferase reporter, luminescence, 16 h; DNA damage induced by 5-fluorouridine; Potency, µM (top dose mostly 46.1 µM), inactives show at the top dose activity change, negative = inhibition, usual class: inhibitors; 330,000 tested, 2.3% active; AID 504467; also: % is scaled to controls: 0 for no effect and ±100 for the full control effect; nearly all actives have a fitted effect of over 55% in size
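DMSO vehicle served as the neutral condition. Each well held 2,000 cells given 5-fluorouridine plus compound; after 16 hr at 37 °C/5% CO2, ONE-Glo was added and luciferase measured 30 min later.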
NPC1 prom act = NPC1 promoter activation; Huh7 NPC1 promoter luciferase reporter, 24 h; Potency, µM (highest dose often 9.22 µM), without a hit: at the top dose activation, actives largely listed as activators; 320,000 tested, 2.4% active; also: % of control where 0% means no effect; nearly all actives have a fitted effect of over 60% in size
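Huh7 reporter cells (NPC1 promoter driving luciferase) are dosed with compound for 24 h at 37 °C, 5% CO2; luciferase detection reagent is then added and luminescence measured after 10 min at ambient temperature.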
* = called active by the depositor; u = inconclusive; x = no result given; [ ] = remark or other dose. In the library only some 9.2% were active in any assay of this set; here they are far more common. Calls follow the shape of the dose curve; as a rule, active = well fitted curve in the direction sought with a large enough effect; inconclusive = small, poorly fitted or top-dose-only effect, or another doubt; inactive = no such curve, though single readings can be large; an effect the other way counts as inactive or inconclusive. Potency is read from the fitted curve at half-maximal effect.

SMILES | ELG1 genotox | SMN2 splice enh | FLuc modulator | Rab9 promoter act | ELG1 DNA repair | NPC1 prom act
CCCOc1ccc(Oc2nc(NCC(C)C)nc(N(C)C)n2)nn1 | x | -10% | 5% | x | x | x
COc1cc(NC(=O)c2cccs2)c(OC)cc1NC(=O)c1ccco1 | -1% | -22% | -9% | 2% | -12% | -1%
CCn1c(CCCOc2ccc(Cl)cc2Cl)nnc1SCC(=O)Nc1cccc(F)c1 | 0% | 8% | 9.5µM* | -5% | 22% | 1%
Brc1ccc2ncnc(Nc3ccc(N4CCOCC4)cc3)c2c1 | -11% | -23% | u | 2% | 6.5µM* | 27%
O=C1ON=C(c2ccccc2)/C1=C/c1ccco1 | 5% | 12% | u | 2% | u | 0%
CCOC(=O)C1(Cc2cccc(OC)c2)CCN(Cc2cccnc2)CC1 | u | x | 5.4µM* | 14% | u | -2%
CN(C)CCCSc1nc2ccccc2[nH]1 | x | -12%[9.22 µM] | x | x | x | x
Cc1ccc(CSC2=Nc3ccccc3C3=NC(=O)CN23)cc1 | 10% | u | -22% | 8% | 7% | 5%
O=C(O)CCCCCNC(=O)C(=O)C1C(=O)Nc2ccccc21 (stereo not given) | 0% | x | -2% | -1% | 12% | 1%
O=C(NCc1ccccc1Cl)C(=O)NCC(c1ccc2c(c1)OCO2)N1CCOCC1 (stereo not given) | x | x | 0% | x | x | x
Cc1ccc2c(cnn2C(=O)CCCC(=O)NCc2ccc(F)cc2)c1 | -8% | x | 13µM* | 29% | 25% | 7%
COc1ccc(/C(N)=N/OC(=O)c2cccc([N+](=O)[O-])c2)cc1 | u | u | 19µM* | 13% | u | 11%
Cc1ccc(NC(=O)CO/N=C/c2ccc(N(C)C)cc2)cc1 | 6% | -17% | 15µM* | 0% | 12% | 8%
N/C(=N\OC(=O)COc1ccc2ccccc2c1)c1ccccn1 | 6% | -4% | u | 22% | u | 13%
Cc1ccc(N2C(=O)CC(SCC(=O)Nc3ccc(S(N)(=O)=O)cc3)C2=O)cc1 (stereo not given) | u | x | 27µM* | u | u | u
COc1cccc(NC(=O)c2ccc(CN3CCc4ccccc4C3)cc2)c1 | 15% | x | 19µM* | -21% | u | -8%
CCOc1ccccc1CNC(=O)c1ccc(N2Cc3ccccc3Oc3ncccc32)s1 | x | x | 0% | x | x | x
Clc1ccc(-n2ncc3c(N4CCCCCC4)ncnc32)cc1 | 0.15µM* | -101% | 0.19µM* | -18% | u | -11%
COc1ccc(NC(=O)CSc2nc3ccccc3n2Cc2cccc(OC)c2)cc1 | x | x | -12% | x | x | x
CS(=O)(=O)Nc1cccc(-c2ccc3ncnc(Nc4ccc(F)cc4)c3c2)c1 | x | 3% | x | x | x | x
O=C(COc1ccc(OCc2ccccc2)cc1)NC1CCOC1=O (stereo not given) | -1% | 10% | 21µM* | -24% | u | 1%
CC1CCc2c(sc3nc(CSc4nnnn4C)[nH]c(=O)c23)C1 (stereo not given) | 7% | x | u | 3% | 16% | 4%
CCC(=O)NC(c1ccc(C)cc1)c1cc([N+](=O)[O-])c2cccnc2c1O (stereo not given) | 1% | -102% | 9% | -5% | -18% | -5%
CC(C)c1ccc(NC(=O)C2C3C=CC4(O3)C2C(=O)N(CCCN2CCOCC2)C4C(=O)NC2CCCCC2)cc1 (stereo not given) | 1% | x | 1% | -7% | 7% | -3%
CCc1sc(C(=O)Nc2nc(C)cs2)cc1C | u | x | 1.9µM* | u | u | 1.3µM*
SMILES | ELG1 genotox | SMN2 splice enh | FLuc modulator | Rab9 promoter act | ELG1 DNA repair | NPC1 prom act
COc1ccc(OC)c(C=Nc2ccccc2-c2nc3ccccc3[nH]2)c1 | u | 13µM* | 4.8µM* | u | u | u
CCN(CC)S(=O)(=O)c1cccc(NC(=O)CC2CCCC2)c1 | -29% | x | -1% | 3% | u | -1%
O=C(NCCSc1c[nH]c2ccccc12)c1ccc(Cl)cc1 | x | -17% | -14% | x | x | x
Cc1onc(-c2c(Cl)cccc2Cl)c1C(=O)Nc1nccs1 | -22% | x | 3% | -2% | 23µM* | 0%
O=C(Cn1c(=O)n(CCC(=O)N2CCCCC2)c(=O)c2sccc21)NCc1ccccc1 | -2% | x | -2% | 0% | -1% | -2%
CCN(C(=O)c1cnc(N2CCOCC2)c2ccccc12)c1cc(C)ccc1C | x | x | -1% | x | x | x
COc1ccc(-n2nc(C(=O)NCC(=O)Nc3ccccn3)c3ccccc3c2=O)cc1Cl | 13% | -11% | 0% | -2% | u | -8%
COc1ccc(/C=C2\Oc3cc(OCC(=O)N4CCC[C@H]4C(=O)O)ccc3C2=O)c(OC)c1 | -2% | x | 12µM* | -2% | 26% | 0%
O=C(NC1CCSC1=O)c1ccccc1 (stereo not given) | 2% | 15% | -1% | -1% | 9% | -2%
COc1ccc(-c2csc3nc(-c4cccnc4)nc(Cl)c23)cc1OC | -3% | -105% | -15% | -4% | u | -8%
Cc1ccc2c(c1)cc1c(=O)n(CC(=O)NCCCc3ccccc3)nc(C)n12 | 13% | x | 1% | 6% | 0% | 8%
Cc1ccccc1CN1C(=O)c2ccccc2S1(=O)=O | -6% | x | 4% | 3% | -3% | 24%
Cc1nc(N/N=C/c2ccc(Br)cc2)cc(N2CCOCC2)n1 | -5% | x | 2% | -1% | 15µM* | -11%
COc1ccccc1Nc1nnc(SCC(=O)NC2CCCC2)s1 | -3% | x | -17% | -5% | 3% | -1%
CSc1ccc(/C=N/NC(=O)c2ccc(O)cc2)cc1 | u | u | 4.8µM* | 2.5µM* | u | u
N#CC(=C(/N)Sc1ccccc1N)/C(C#N)=C(\N)Sc1ccccc1N | x | -34% | x | x | x | x
COc1ccccc1/C=C/C=N/NC(=O)c1cc(-c2ccc(C)o2)[nH]n1 | -13% | x | 15µM* | 0% | u | 1%
Cc1cc(Cl)c2oc(C(=O)NCCC3CCCCO3)c(C)c2c1 (stereo not given) | u | x | 21µM* | u | u | u
COc1cc(C(=O)OCc2cc(=O)n3nc(C(C)C)sc3n2)cc(OC)c1OC | x | x | 0% | x | x | x
COc1cccc(NC(=O)Nc2ccc(C)c(Cl)c2)c1 | u | 13µM* | 2.7µM* | 2.8µM* | u | u
Cc1cc(N2CCCCC2)nc2ccc(NC(=O)CCC(=O)N3CCN(c4ccccc4)CC3)cc12 | x | 6% | 9.5µM* | x | x | x
